ChEMBL document CHEMBL3988442, “University of Dundee, Small-Polar-MMV Screening Library” (2021)
Out of some 48,000 compounds screened, about 13,000 (27%) showed an effect of 50% or more. The list shows a part of the results.

The compounds below were run on Wolbachia pipientis (assay: Anti-Wolbachia Cell-Based Screen). Settings: 5 µM.
Assay type: functional
Set-up: scale not given: in the data most compounds retested in dose-response had high values
For `Cc1cccc(CN2CCN(C(=O)N(C)C)[C@@H]3CS(=O)(=O)C[C@@H]32)n1`, the “Percent Effect” value was -5.175%. With `COCC(=O)N1CC[C@H]2[C@H]1CCN2CC(C)C` the “Percent Effect” value was -1.269%. For `CCN1CCC2(CC1)C(=O)Nc1ccc(C(=O)NC)cc12.O=C(O)C(F)(F)F`, the “Percent Effect” value was 117.8%. `Cn1ncc2c(N3CCCN4CCC[C@H]4C3)nc(C(C)(C)C)nc21` was tested, and the “Percent Effect” value was 135.6%. For `Cc1cc(C)nc(Nc2ccc(C3CCCCN3)cn2)n1` (stereo not given), the “Percent Effect” value was 126%. For `CCCNC1(c2ccc(Cl)cc2)CCOCC1`, the “Percent Effect” value was -6.475%. With `O=C(O)C(F)(F)F.c1cc(COC[C@H]2CCC[C@]23CNCCO3)ccn1` the “Percent Effect” value was 99.79%. With `CNC(=O)[C@H]1C[C@@H]2CN(Cc3c(C)noc3C)C[C@@H]2N1C(C)=O.O=C(O)C(F)(F)F` the “Percent Effect” value was -32.47%. For `CN1CCOC(CN(C(=O)CN2CCCC2=O)c2nccs2)C1` (stereo not given), the “Percent Effect” value was 101.5%. `COCCN1CCN(S(C)(=O)=O)Cc2ccc(C)nc21.O=C(O)C(F)(F)F` was tested, and the “Percent Effect” value was 1.772%. In the case of `CC(C)NC(=O)CN1CCSC2(CCCCC2)C1`, the “Percent Effect” value is reported as -91.97%. `Cc1cccc(CN2CCC3(CCCN(CC(=O)N(C)C)C3)C2)n1.O=C(O)C(F)(F)F` (stereo not given) was tested, and the “Percent Effect” value was 2.241%. In the case of `O=C1Nc2ccccc2CC12CCN(CCO)C2` (stereo not given), the “Percent Effect” value is reported as -5.884%. In the case of `O=C(c1[nH]c2ccc(Cl)cc2c1Cl)N1CCC2(CC1)OCCO2`, the “Percent Effect” value is reported as -4.336%. In the case of `c1csc(CN2CC[C@H]3C[C@H](c4ccncn4)O[C@@H]3C2)c1`, the “Percent Effect” value is reported as 13.32%. In the case of `O=C(O)C(F)(F)F.O=C(O)C(F)(F)F.c1ccc(CO[C@@H]2CN(Cc3nccs3)[C@@H]3COC[C@@H]32)nc1`, the “Percent Effect” value is reported as 102.5%. With `CS(=O)(=O)Cc1nc(CN2CC=C(c3ccccc3)CC2)cs1` the “Percent Effect” value was 9.315%. `COCCNC(=O)C1(c2ccc(C)c(OC)c2)CCCC1` was tested, and the “Percent Effect” value was -0.08716%. With `O=C(O)C(F)(F)F.O=C(O)C(F)(F)F.O=C1CC2(CCN(Cc3cccnc3)C2)CN1c1cccc(F)c1` (stereo not given) the “Percent Effect” value was 15.74%. For `O=C(O)C(F)(F)F.O=C(O)C(F)(F)F.O=C1N(c2cncnc2)CCC12CCCN(Cc1ccccn1)C2` (stereo not given), the “Percent Effect” value was -2.82%. In the case of `CCNC(=O)[C@H]1CN(Cc2ccccc2)C[C@@H]1C(=O)c1ccccc1`, the “Percent Effect” value is reported as 155%. For `CC(C)CN1CCC2(CC1)C(=O)Nc1ccc(C(=O)N(C)C)cc12.O=C(O)C(F)(F)F`, the “Percent Effect” value was -3.196%. In the case of `O=C(O)CC(O)(CC(=O)O)C(=O)O.O[C@@]1(c2ccccn2)CC[C@H]2CN(Cc3ccccn3)C[C@H]21`, the “Percent Effect” value is reported as 115.3%. In the case of `CN(Cc1ccccc1)c1ncccc1CNC1CN2CCC1CC2` (stereo not given), the “Percent Effect” value is reported as -8.195%. `Cc1ncsc1CN1C[C@@H](OCc2ccncc2)[C@H]2OCCC[C@H]21.O=C(O)C(F)(F)F.O=C(O)C(F)(F)F` was tested, and the “Percent Effect” value was -3.825%. With `CC(=O)NC(C)C(=O)NCc1ccc(N2CCNC(=O)C2)cc1` (stereo not given) the “Percent Effect” value was 100.5%. In the case of `CNC(=O)[C@H]1C[C@@H]2CCN(Cc3ccncc3)C[C@H]2O1.O=C(O)C(F)(F)F.O=C(O)C(F)(F)F`, the “Percent Effect” value is reported as 103.5%. `Cn1cc(CN2CC[C@H]3[C@H]2CC(=O)N3Cc2ccncc2)cn1` was tested, and the “Percent Effect” value was 97.58%. `CN(C)C(=O)CN1CCOCC2(C1)CN(c1ncccn1)CCO2.O=C(O)C(F)(F)F` (stereo not given) was tested, and the “Percent Effect” value was 101.1%. `Cc1noc(C)c1CN1CC[C@H]2O[C@@H](C(=O)N3CCCC3)CC[C@H]21.O=C(O)C(F)(F)F` was tested, and the “Percent Effect” value was 9.45%. For `COCCN1C[C@@H]2COC[C@@H](CC(=O)NCc3cccnc3)[C@@H]2C1.O=C(O)C(F)(F)F.O=C(O)C(F)(F)F`, the “Percent Effect” value was 24.5%. In the case of `COc1ccc(CCN)cc1-c1ccc(S(C)(=O)=O)cc1`, the “Percent Effect” value is reported as -7.949%. In the case of `CCN(CC)C(=O)C1CCC2(CCNCC2)CO1.Cl` (stereo not given), the “Percent Effect” value is reported as 2.217%. `O=C(Cc1cccnc1)N1CCC2(CC1)CCN(C1CCOC1)C2.O=C(O)C(F)(F)F.O=C(O)C(F)(F)F` (stereo not given) was tested, and the “Percent Effect” value was -0.1396%. `CN(C)C(=O)CN1CCN(c2ncccn2)[C@@H]2CS(=O)(=O)C[C@@H]21` was tested, and the “Percent Effect” value was -3.142%. For `O=C(O)C(F)(F)F.O=C(O)C(F)(F)F.O=S(=O)(c1cccnc1)N1C[C@@H]2COC[C@]2(CN2CCOCC2)C1`, the “Percent Effect” value was -9.184%. For `COCCNc1nc2c(c(NCc3cnc(C)c(C)c3)n1)CCNCC2`, the “Percent Effect” value was 2.827%. With `CNC(=O)[C@H]1C[C@@H]2CN(Cc3cccnc3OC)C[C@@H]2N1C(C)=O.O=C(O)C(F)(F)F.O=C(O)C(F)(F)F` the “Percent Effect” value was 92.23%. For `O=S(=O)(c1cccc(Cl)c1)N1C[C@@H]2CCN[C@@H]2C1`, the “Percent Effect” value was -5.104%. With `COc1ccc(CNC(C)Cn2cccn2)c(OC)c1OC.Cl` (stereo not given) the “Percent Effect” value was 98.57%. With `Cc1nc(CN2CCN(C(=O)COc3c(C)ccc(C)c3C)CC2)no1` the “Percent Effect” value was 0.1735%. In the case of `Cc1cccc(CN2CC[C@H]3OCC[C@@]3(C(=O)N3CCCO3)C2)n1.O=C(O)C(F)(F)F.O=C(O)C(F)(F)F`, the “Percent Effect” value is reported as 104.8%. With `CN(C)CCN1CCN(Cc2cccs2)Cc2cccnc21.O=C(O)C(F)(F)F.O=C(O)C(F)(F)F.O=C(O)C(F)(F)F` the “Percent Effect” value was 92.36%. `O=C(c1ccc(F)c(F)c1)N1C[C@H]2CNC[C@H]2C1` was tested, and the “Percent Effect” value was -36.88%. With `CCC1CNCc2cc3c(OC)ccc(OC)c3nc2O1` (stereo not given) the “Percent Effect” value was 82.52%. With `COc1ccc(CCN)cc1-c1ccc(C(N)=O)cc1` the “Percent Effect” value was -8.06%. For `CCc1ccccc1OCCNCCc1c[nH]cn1`, the “Percent Effect” value was -3.829%. In the case of `Cc1ccc([C@]2(O)CC[C@H]3CN(Cc4ccccc4F)C[C@H]32)nc1.O=C(O)CC(O)(CC(=O)O)C(=O)O`, the “Percent Effect” value is reported as 152.5%. `CC(C)(C)n1cc(C2=CCN(CCNC(N)=O)CC2)cn1` was tested, and the “Percent Effect” value was -16.31%. For `COCCN1CC[C@@H]2CN(Cc3cccnc3OC)C[C@@H]2C1.O=C(O)C(F)(F)F.O=C(O)C(F)(F)F`, the “Percent Effect” value was 130.6%. With `CC(c1ccccc1F)N1CCN(C(=O)Cc2ccncc2)CC1` (stereo not given) the “Percent Effect” value was -4.813%. For `CCOC(C)c1noc(CN(C)C(=O)C2C(C)(C)C2(C)C)n1` (stereo not given), the “Percent Effect” value was 12.97%. For `O=C(O)C(F)(F)F.O=S(=O)(C1CC1)N1CCOC2(CCCN(Cc3ccccn3)C2)C1` (stereo not given), the “Percent Effect” value was 85.16%. In the case of `Cc1cccc(CO[C@@H]2CC[C@H]3[C@H]2OCCN3Cc2ccsc2)n1.O=C(O)C(F)(F)F.O=C(O)C(F)(F)F`, the “Percent Effect” value is reported as -22.6%. For `O=S1(=O)N(c2ccccc2)C[C@@H](O)[C@]12CCNC2`, the “Percent Effect” value was 103.1%. For `CC[C@H]1CN2CC[C@H]1C[C@@H]2CNC(=O)Nc1cccc(C(F)(F)F)c1`, the “Percent Effect” value was -2.454%. For `COC[C@@H]1CCC[C@]12CN(Cc1cccc(C)n1)CCO2.O=C(O)C(F)(F)F.O=C(O)C(F)(F)F`, the “Percent Effect” value was 6.622%. With `Cn1ncc2c(N3CCCC4(CCNC4)C3)nc(C(C)(C)C)nc21` (stereo not given) the “Percent Effect” value was 8.536%. For `OCCN1CCOC2(CCCN(c3ncccn3)C2)C1` (stereo not given), the “Percent Effect” value was 10.98%. With `CNC(=O)CN1CCOCC2(CCCN(Cc3cccnc3)C2)C1.O=C(O)C(F)(F)F.O=C(O)C(F)(F)F.O=C(O)C(F)(F)F` (stereo not given) the “Percent Effect” value was -4.883%. `COc1ccc(-n2nnnc2C2(NCc3ccco3)CCCCC2)cc1` was tested, and the “Percent Effect” value was 77.41%. For `CNC(=O)[C@H]1C[C@@H]2CN(C(=O)c3cncc(C)c3)C[C@@H]2N1C`, the “Percent Effect” value was -44.11%. For `Cc1ncc(CN2CCN(C(=O)N(C)C)[C@@H]3CS(=O)(=O)C[C@@H]32)cn1`, the “Percent Effect” value was 93.36%. With `CNC(=O)c1ccc2c(c1)C1(CCN(CCOC)CC1)C(=O)N2.O=C(O)C(F)(F)F` the “Percent Effect” value was 94.3%. `COCC1CC2(CCN(c3cc(OC)ncn3)CC2)CN1C(C)C.O=C(O)C(F)(F)F` (stereo not given) was tested, and the “Percent Effect” value was 103.7%. With `Cc1cccc(CN2CC[C@@H]3[C@@H]2CCN3C(=O)c2cnoc2C)n1` the “Percent Effect” value was -2.884%. With `O=C(N1CCOCC1)[C@@]12CCO[C@@H]1CCN(Cc1ccncc1)C2.O=C(O)C(F)(F)F.O=C(O)C(F)(F)F` the “Percent Effect” value was 97.63%. `OCCCN(CCc1cccc(F)c1)C1CC1` was tested, and the “Percent Effect” value was 110%. With `Cc1c(CN2CCCC(C(=O)c3ccccc3)C2)cc(C#N)n1C` (stereo not given) the “Percent Effect” value was -33.94%. With `COC(=O)CNC(=O)c1cn(Cc2ccccc2F)nn1` the “Percent Effect” value was 4.551%. With `CN(C)CCN1CCN(Cc2nccs2)Cc2cccnc21.O=C(O)C(F)(F)F.O=C(O)C(F)(F)F.O=C(O)C(F)(F)F` the “Percent Effect” value was 88.3%. For `Cc1cccc(CN2CCN3C[C@H](Oc4cccnc4)C[C@H]3C2)n1.O=C(O)C(F)(F)F.O=C(O)C(F)(F)F.O=C(O)C(F)(F)F`, the “Percent Effect” value was -1.606%. `Cc1noc(C)c1CN1C[C@H](OCC(=O)N(C)C)[C@H]2OCCC[C@H]21.O=C(O)C(F)(F)F` was tested, and the “Percent Effect” value was -4.98%. In the case of `Cl.NC1(c2nc(C(F)(F)F)cc(=O)[nH]2)CCCC1`, the “Percent Effect” value is reported as -15.07%. For `COc1cc(CNCC(O)c2ccc(F)c(F)c2)cc2c1OCO2` (stereo not given), the “Percent Effect” value was -3.918%. For `O=C1N(Cc2ccccn2)C[C@H]2CN(C3CCOCC3)CCN12`, the “Percent Effect” value was 0.5644%. `Oc1cccc(CN2C[C@H]3CC[C@@H]2CN(Cc2ccncc2)C3)c1` was tested, and the “Percent Effect” value was -4.265%. `COCCN1CCC2(COCc3c(C)nc(N(C)C)nc32)C1` (stereo not given) was tested, and the “Percent Effect” value was 5.948%. In the case of `Oc1ccc(N2CCN(Cc3ccc(F)cc3Br)CC2)cc1`, the “Percent Effect” value is reported as 1.788%. `CCCc1nc(C(=O)N[C@H]2COC[C@@H]2N2CCN(C)CC2)cs1` was tested, and the “Percent Effect” value was 87.61%. For `O=C1NC[C@H]2CN(C3CCOCC3)CCN12`, the “Percent Effect” value was -8.801%. In the case of `O=C(NC[C@H]1C[C@@H]2CCN1C[C@@H]2CN1CCCC1)c1ccco1`, the “Percent Effect” value is reported as 7.038%. For `Cc1nc(C2(NCc3cccc(F)c3F)CCCCC2)no1`, the “Percent Effect” value was -2.659%. With `CCCn1ncc(CN2CCCC(C(=O)c3ccc(Cl)cc3C)C2)c1C` (stereo not given) the “Percent Effect” value was -13.45%. `O=C(O)C(F)(F)F.c1cnc(N2CCCC3(COCCN(CC4CC4)C3)C2)nc1` (stereo not given) was tested, and the “Percent Effect” value was -4.915%.
